Our source for the cell viability values is the supplement of paper PMC12808144.

A number with no mark means an inactive call.

One experiment relates to Mel-DCC-11. Nature of the experiment: cell viability relative to DMSO control (fraction of DMSO control); higher = less cytotoxic, active = 0.5 or less. The following applies: 1 µM; 120 h. The method in brief:
(§1)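 Patient-derived Mel-DCC-11, its resistant subline Mel-DCC-11-R (alone and with 8 µM of its selecting drug) and NHEM-hTERT immortalized melanocytes were exposed for 120 h to 315 approved anti-cancer drugs at 1 µM in duplicate. Luminescence was read with ATPlite 1step. Viability was normalised to vehicle controls and averaged over duplicates.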

The subject of another experiment is NHEM-hTERT. The description is as above. The note with it: 1 µM; 120 h. Summed up: as §1
The test system of the next experiment is Mel-DCC-11-R. Nature of the experiment: cell viability relative to DMSO control (fraction of DMSO control); higher = less cytotoxic, active = 0.8 or less. The note with it: 1 µM, 120 h. The method in brief: as §1

As to `CC(C)C[C@H](NC(=O)[C@H](Cc1ccccc1)NC(=O)c1cnccn1)B(O)O` [Bortezomib], the cell viability in the experiment with Mel-DCC-11 was 0.0258 (active); in the experiment with NHEM-hTERT it was 0.0282 (active); in the experiment with Mel-DCC-11-R (vemurafenib co-treatment 0 µM) it was 0.0464 (active); in the experiment with Mel-DCC-11-R (vemurafenib co-treatment 8 µM), 0.048 (active).

On to `Nc1nc(F)nc2c1ncn2[C@@H]1O[C@H](CO)[C@@H](O)[C@@H]1O` [Fludarabine], for which the cell viability in the experiment on Mel-DCC-11 is 1.15; in the experiment on NHEM-hTERT, 0.934; with Mel-DCC-11-R (vemurafenib co-treatment 0 µM), 1.2; in the experiment on Mel-DCC-11-R (vemurafenib co-treatment 8 µM) it was 0.977.

As to `CCCC(=O)O[C@]1(C(=O)CO)CC[C@H]2[C@@H]3CCC4=CC(=O)CC[C@]4(C)[C@H]3[C@@H](O)C[C@@]21C` [Hydrocortisone butyrate], the cell viability in the experiment on Mel-DCC-11 is 1.4; in the experiment on NHEM-hTERT it was 0.973; in the experiment on Mel-DCC-11-R (vemurafenib co-treatment 0 µM), 1.21; with Mel-DCC-11-R (vemurafenib co-treatment 8 µM), 1.14.

For the compound `Nc1cccc2c1CN(C1CCC(=O)NC1=O)C2=O` (configuration not stated) [Lenalidomide], the cell viability in the experiment with Mel-DCC-11 was 0.996; in the experiment with NHEM-hTERT, 0.996; in the experiment with Mel-DCC-11-R (vemurafenib co-treatment 0 µM), 0.713 (active); in the experiment on Mel-DCC-11-R (vemurafenib co-treatment 8 µM) it was 1.01.

As for `C[C@@H]1O[C@@H](O[C@H]2[C@H](Oc3cc(O)c4c(c3)O[C@H](c3ccc(O)cc3)CC4=O)O[C@H](CO)[C@@H](O)[C@@H]2O)[C@H](O)[C@H](O)[C@H]1O` [Naringin], the cell viability in the experiment with Mel-DCC-11 was 0.983; with NHEM-hTERT, 0.986; in the experiment with Mel-DCC-11-R (vemurafenib co-treatment 0 µM), 1.02; with Mel-DCC-11-R (vemurafenib co-treatment 8 µM), 1.19.

For `COc1ccc2cc1Oc1ccc(cc1)C[C@H]1c3c(cc4c(c3Oc3cc5c(cc3OC)CCN(C)[C@@H]5C2)OCO4)CCN1C` [Cepharanthine], the cell viability in the experiment with Mel-DCC-11 was 0.589; in the experiment on NHEM-hTERT it was 1.13; in the experiment on Mel-DCC-11-R (vemurafenib co-treatment 0 µM), 0.934; in the experiment with Mel-DCC-11-R (vemurafenib co-treatment 8 µM), 0.912.

Consider `O=C(/C=C/c1cccc(S(=O)(=O)Nc2ccccc2)c1)NO` [Belinostat], for which the cell viability in the experiment with Mel-DCC-11 was 1.03; with NHEM-hTERT, 0.737; with Mel-DCC-11-R (vemurafenib co-treatment 0 µM), 0.839; in the experiment on Mel-DCC-11-R (vemurafenib co-treatment 8 µM), 0.659 (active).

With `O.S=c1nc[nH]c2nc[nH]c12` [6-Mercaptopurine monohydrate], the cell viability in the experiment with Mel-DCC-11 was 0.736; with NHEM-hTERT it was 0.937; with Mel-DCC-11-R (vemurafenib co-treatment 0 µM) it was 0.725 (active); in the experiment on Mel-DCC-11-R (vemurafenib co-treatment 8 µM), 0.881.

Take `CCN(CC)CCOc1ccc2c(c1)C(=O)c1cc(OCCN(CC)CC)ccc1-2.Cl.Cl` [Tilorone dihydrochloride]: the cell viability in the experiment on Mel-DCC-11 is 1.06; in the experiment on NHEM-hTERT it was 1.15; in the experiment on Mel-DCC-11-R (vemurafenib co-treatment 0 µM) it was 0.883; in the experiment with Mel-DCC-11-R (vemurafenib co-treatment 8 µM), 1.15.

Turning to `NC(=O)NO` [Hydroxyurea], the cell viability in the experiment on Mel-DCC-11 is 0.899; in the experiment on NHEM-hTERT, 1.1; with Mel-DCC-11-R (vemurafenib co-treatment 0 µM) it was 1.09; with Mel-DCC-11-R (vemurafenib co-treatment 8 µM) it was 0.655 (active).

Turning to `CC#CC(=O)N1CCC[C@H]1c1nc(-c2ccc(C(=O)Nc3ccccn3)cc2)c2c(N)nccn12` [Acalabrutinib], the cell viability in the experiment with Mel-DCC-11 is 1.12; in the experiment with NHEM-hTERT, 1; in the experiment with Mel-DCC-11-R (vemurafenib co-treatment 0 µM) it was 1.04; with Mel-DCC-11-R (vemurafenib co-treatment 8 µM), 1.

Take `Nc1nc(Cl)nc2c1ncn2[C@H]1C[C@H](O)[C@@H](CO)O1` [Cladribine]: the cell viability is 0.402 (active) in the experiment with Mel-DCC-11, 0.592 with NHEM-hTERT, 0.977 in the experiment on Mel-DCC-11-R (vemurafenib co-treatment 0 µM) and 0.722 (active) with Mel-DCC-11-R (vemurafenib co-treatment 8 µM).

As to `C=CC(=O)Nc1cc(Nc2nccc(-c3cn(C)c4ccccc34)n2)c(OC)cc1N(C)CCN(C)C.CS(=O)(=O)O` [Osimertinib mesylate], the cell viability in the experiment on Mel-DCC-11 is 0.859; in the experiment with NHEM-hTERT it was 1.14; in the experiment with Mel-DCC-11-R (vemurafenib co-treatment 0 µM), 1.21; with Mel-DCC-11-R (vemurafenib co-treatment 8 µM), 0.744 (active).

As for `CN(C)C(=N)N=C(N)N.Cl` [Metformin hydrochloride], the cell viability in the experiment with Mel-DCC-11 is 1.03; in the experiment with NHEM-hTERT, 1.07; in the experiment on Mel-DCC-11-R (vemurafenib co-treatment 0 µM), 0.843; with Mel-DCC-11-R (vemurafenib co-treatment 8 µM), 1.08.

For the compound `CC[C@]1(O)C[C@@H]2C[N@@](CCc3c([nH]c4ccccc34)[C@@](C(=O)OC)(c3cc4c(cc3OC)N(C)[C@H]3[C@@](O)(C(=O)OC)[C@H](OC(C)=O)[C@]5(CC)C=CCN6CC[C@]43[C@@H]65)C2)C1.O=S(=O)(O)O` [Vinblastine sulfate], the cell viability in the experiment on Mel-DCC-11 is 0.428 (active); in the experiment with NHEM-hTERT, 0.567; in the experiment on Mel-DCC-11-R (vemurafenib co-treatment 0 µM), 0.488 (active); in the experiment on Mel-DCC-11-R (vemurafenib co-treatment 8 µM) it was 0.252 (active).

For the compound `N#Cc1ccnc(N2C(=O)CC[C@H]2C(=O)N(c2cncc(F)c2)[C@H](C(=O)NC2CC(F)(F)C2)c2ccccc2Cl)c1` [Ivosidenib], the cell viability in the experiment with Mel-DCC-11 is 1.32; with NHEM-hTERT, 1.27; in the experiment on Mel-DCC-11-R (vemurafenib co-treatment 0 µM), 1.25; in the experiment on Mel-DCC-11-R (vemurafenib co-treatment 8 µM), 1.06.

Turning to `O=C(CCCCCCC(=O)Nc1ccccc1)NO` [Vorinostat], the cell viability in the experiment with Mel-DCC-11 was 1.05; with NHEM-hTERT it was 0.871; with Mel-DCC-11-R (vemurafenib co-treatment 0 µM) it was 0.923; with Mel-DCC-11-R (vemurafenib co-treatment 8 µM) it was 1.04.

Turning to `COc1cccc2c1C(=O)c1c(O)c3c(c(O)c1C2=O)C[C@@](O)(C(=O)CO)C[C@@H]3O[C@H]1C[C@H](N)[C@@H](O)[C@H](C)O1.Cl` [Epirubicin hydrochloride], the cell viability is 0.286 (active) in the experiment on Mel-DCC-11, 0.647 in the experiment on NHEM-hTERT, 0.426 (active) in the experiment with Mel-DCC-11-R (vemurafenib co-treatment 0 µM) and 0.183 (active) in the experiment on Mel-DCC-11-R (vemurafenib co-treatment 8 µM).
